Compounds with a hit are over-represented: about 9% of the library has one in this group of screens.
ALDH1A1 block: qHTS Assay for Inhibitors of Aldehyde Dehydrogenase 1 (ALDH1A1); Purified ALDH1A1, NADH fluorescence, propionaldehyde substrate; hit rate 7.3% among 220,000; Aldehyde dehydrogenase 1A1 (Homo sapiens), P00352; Potency, µM (titrated, usually from 75.3 µM), without a hit: at the top dose activity, negative = inhibition, most hits filed as inhibitors; active = well fitted inhibition curve with a large enough effect, not every such curve was filed as active; inconclusive = small, poorly fitted or top-dose-only effect, or another doubt; inactive = no such curve, though single readings can be large or run the other way;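 also: plate controls were no enzyme wells and a reference inhibitor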
Target sequence (P00352 whole entry, looked up): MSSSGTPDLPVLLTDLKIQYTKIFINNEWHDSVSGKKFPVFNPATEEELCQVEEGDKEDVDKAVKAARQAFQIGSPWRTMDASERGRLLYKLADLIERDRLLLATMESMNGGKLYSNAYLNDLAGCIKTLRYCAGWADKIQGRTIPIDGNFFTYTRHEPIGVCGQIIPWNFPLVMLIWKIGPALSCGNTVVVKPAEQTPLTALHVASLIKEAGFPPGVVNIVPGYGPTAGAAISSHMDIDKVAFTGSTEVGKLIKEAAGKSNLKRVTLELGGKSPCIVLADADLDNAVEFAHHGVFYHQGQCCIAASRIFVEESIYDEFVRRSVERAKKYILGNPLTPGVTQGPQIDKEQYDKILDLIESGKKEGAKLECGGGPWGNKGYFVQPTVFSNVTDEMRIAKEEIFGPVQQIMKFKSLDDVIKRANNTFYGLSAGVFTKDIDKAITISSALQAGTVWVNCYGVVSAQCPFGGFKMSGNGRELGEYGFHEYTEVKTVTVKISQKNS
LMNA splice mod: qHTS Assay for Modulators of Lamin A Splicing | HeLa LMNA splicing GFP/RFP minigene ratio, 48 h | Potency, µM (series often up to 46.1 µM), inactives show at the top dose ratio change, negative = inhibition, most hits filed as inhibitors | hit rate 0.01% among 200,000; active = well fitted inhibition curve with a large enough effect in the signal ratio, with a control signal flat, not every such curve was filed as active; inconclusive = small, poorly fitted or top-dose-only effect, or effect the other way, or a change in a side signal; the % refers to the signal ratio
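S3 HeLa cells stably expressing lamin A-EGFP splicing minigene plus DsRed2, 600 cells/well, 48 h compound exposure at 37C. Laser-scanning cytometry; analysed as GFP (500-530 nm)/RFP (575-640 nm) total intensity ratio; 0.5% DMSO vehicle.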
IMPase Li cell: qHTS Assay for Identifying the Cell-Membrane Permeable IMPase Inhibitors: Potentiation with Lithium. CHO-M1 cells, IP1 TR-FRET (IP-One), carbachol + lithium. Potency, µM (top dose mostly 59.4 µM), inactives show top-dose activity, negative = IMPase inhibition, usual class: inhibitors. hit rate 0.35% among 210,000;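 also: IP1 builds up when IMPase is blocked and the TR-FRET signal falls; plate controls were basal vehicle for no effect and high inhibitor control for full effect; nearly all actives have a fitted effect of over 50% in size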
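Steps: plate 2000 CHO-M1 cells per well and culture 16–30 h; add compound and lithium; incubate 30 min, 37C; add d2-IP1 tracer and Eu cryptate anti-IP1 antibody in lysis buffer; read after 10 min at room temperature.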
HPGD block: qHTS Assay for Inhibitors of HPGD (15-Hydroxyprostaglandin Dehydrogenase); 15-hydroxyprostaglandin dehydrogenase [NAD(+)] (Homo sapiens), P15428; purified HPGD, NADH fluorescence kinetic, PGE2 substrate; hit rate 4.3% among 150,000; Potency, µM, for the others: top-dose activity change, negative = inhibition, usual class: inhibitors; active = well fitted inhibition curve with a large enough effect, not every such curve was filed as active; inconclusive = small, poorly fitted or top-dose-only effect, or another doubt; inactive = no such curve, though single readings can be large or run the other way
Target sequence (P15428 whole entry, looked up): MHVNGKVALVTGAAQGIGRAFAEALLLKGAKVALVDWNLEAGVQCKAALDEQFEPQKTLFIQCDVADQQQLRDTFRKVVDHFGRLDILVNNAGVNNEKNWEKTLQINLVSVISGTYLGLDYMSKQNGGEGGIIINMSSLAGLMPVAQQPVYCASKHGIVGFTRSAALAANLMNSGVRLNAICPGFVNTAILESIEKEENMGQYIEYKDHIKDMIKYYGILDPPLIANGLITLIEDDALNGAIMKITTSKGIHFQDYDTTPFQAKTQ
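NADH formation kinetics: reaction with 30 uM PGE2 and 1 mM NAD+ (final), 20 nM enzyme, Tris-HCl pH 8 with Tween 20, after 15 min compound preincubation at room temperature. Fluorescence change, last versus first of five reads.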
Luc counter: Counterscreen for Luciferase (Kinase-Glo TM) Inhibition; Luciferin 4-monooxygenase (Photuris pensylvanica), Q27757; Potency, µM (series often up to 38.3 µM), for inactives: top-dose activity change, negative = inhibition, actives largely listed as inhibitors; Kinase-Glo luciferase, ATP luminescence, 8 min; hit rate 0.28% among 200,000; AID 1379, 2008; also: nearly all actives have a fitted effect of over 60% in size
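Compounds were added to a substrate mix at pH 7.2 (50 mM imidazole, 10 uM ATP, within the enzyme's linear range), followed by Kinase-Glo detection reagent; luminescence was measured after 8 minutes at ambient temperature.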
Numbers without * were called inactive; ? = inconclusive; · = no result shown; [ ] = dose if it differs, or a comment. Unless noted, calls follow the shape of the dose curve; as a rule, active = well fitted curve in the direction sought with a large enough effect; inconclusive = small, poorly fitted or top-dose-only effect, or another doubt; inactive = no such curve, though single readings can be large; an effect the other way counts as inactive or inconclusive. Unless noted, % is scaled to controls: 0 for no effect and ±100 for the full control effect; potency is read from the fitted curve at half-maximal effect.

SMILES	ALDH1A1 block	LMNA splice mod	IMPase Li cell	HPGD block	Luc counter
O=C(/C=C/c1ccccc1)c1ccc(O)cc1O	?	·	21.9%	15.8µM*	-20.9%
CCOn1c(=O)c(-c2cccc([N+](=O)[O-])c2)[n+]([O-])c2ccccc21	?	-10.4%	7.3%	?	1.8%
CC(=O)N1N=C(c2ccco2)CC1c1ccc(C)cc1 (stereo not drawn)	?	6.1%	6.2%	-7.9%	-0.2%
CCNc1ccc(S(=O)(=O)N(C)C)cc1NCC(=O)Nc1ccccc1Br	25.1µM*	0.8%[46 µM]	3.0%	·	-0.4%
Cc1ccc(CNC(=O)CSc2c3c(nc4ccc(Cl)cc24)CCCC3)o1	8.91µM*	?	?	-28.1%	0.7%
Cc1ccccc1-c1cc(C(=O)Nc2sc(C(=O)OC(C)C)c(C)c2C#N)c2ccccc2n1	8.91µM*	?	10.2%[38.3 µM]	15.8µM*	-7.3%
O=C(Cn1ncc(Cl)c(Cl)c1=O)N1CCOCC1	-2.7%	?	0.0%	·	-0.1%
Cc1ccc(Cl)cc1NC(=O)c1cc(CN2CCCC2)on1	·	-12.2%[46 µM]	·	·	·
c1nnn(C23CC4CC(CC(C4)C2)C3)n1	12.3%	-9.7%	6.6%	-4.6%	0.8%
O=c1c2cnn(-c3ccccc3)c2nc(-c2cccs2)n1-c1ccc(Br)cc1	-6.4%	5.5%[0.0737 µM]	8.2%[38.3 µM]	-4.6%	3.0%
CSc1ccc(CNc2ncc(-c3ccccc3)n2C)cc1	·	-0.1%[46 µM]	·	·	·
CCN(CC)c1ccc(NC(=O)c2ccccc2Br)cc1S(=O)(=O)Nc1ccccc1OC	1.58µM*	?	8.7%	2.24µM*	0.4%
O=C1/C(=C/c2ccccn2)SC(=S)N1N1CCOCC1	4.47µM*	·	·	·	·
CCN(CC)c1ccc2c(c1)oc(=O)c1c(Cl)cc(=O)oc12	2.24µM*	?	35.3%[38.3 µM]	5.62µM*	-1.5%
N#Cc1c(N)[nH]c(=S)c(C#N)c1-c1ccccc1	28.2µM*	-5.1%	12.6µM*	-24.4%	11.8%
Cc1ccc(Cn2ccnc2SCC(=O)NCc2ccc(F)cc2)cc1	·	-5.6%[46 µM]	·	·	·
CS(=O)(=O)N1CCc2cc(-c3csc(NCC4CCCO4)n3)ccc21 (stereo not drawn)	14.1µM*	-2.2%	-2.3%[38.3 µM]	39.8µM*	1.1%
COc1ccc2c(c1)CCc1c(C(=O)NCc3ccc(Cl)cc3)noc1-2	12.6µM*	6.1%	-1.1%[38.3 µM]	-2.4%	2.8%
CS(=O)(=O)N1CCC(C(=O)Nc2cccc([N+](=O)[O-])c2)CC1	-13.9%	·	-14.9%	·	4.7%
COc1ccc(OC)c(NC(=O)CSc2nnc3ccc4ccccc4n23)c1	·	10.0%[46 µM]	·	·	·
COc1ccc(COC(=O)c2ccc(N3CCCC3=O)cc2)cc1F	-7.5%	?	5.8%[38.3 µM]	14.1µM*	-2.4%
CSc1ccc(CNc2ccccc2)cc1	-13.8%	-0.1%	-1.8%[38.3 µM]	-16.1%	-1.7%
COc1ccc(CNC(=O)CN2C(=O)CCn3nc(-c4cn(C)c5ccccc45)cc32)cc1	·	6.7%[46 µM]	·	·	·
Clc1ccc(Cl)c(-c2nn3c(COc4ccccc4)nnc3s2)c1	3.55µM*	3.8%	46.3%[38.3 µM]	10µM*	0.7%
C#CC(C)OC(=O)C(C)NC(=O)c1ccccc1 (stereo not drawn)	1.7%	·	-4.6%	-6.8%	-1.5%
SMILES	ALDH1A1 block	LMNA splice mod	IMPase Li cell	HPGD block	Luc counter
Cc1[nH]c2ccc(C(=O)N3CCCCC3)cc2c1C	3.5%	-4.2%[46 µM]	-3.4%	·	-0.2%
Nc1ccc2oc(-c3cccc4ccccc34)nc2c1	?	1.0%	?	22.4µM*	-5.6%
Cc1ccc2oc(=O)n(CCCOc3ccccc3C)c2c1	3.6%	?	12.6%	·	3.8%
O=C(Nc1ccc(N2CCCCC2)cc1)c1ccccn1	-0.1%	·	7.5%	·	7.94µM*
CCNC(=O)c1c(O)c2ccccc2[nH]c1=O	-1.5%	5.1%	19.6%[38.3 µM]	-7.0%	-1.5%
COc1ccc(NC(=O)c2ccc(=O)[nH]c2)cc1S(=O)(=O)N1CCCCC1	6.8%	6.8%	-2.1%	-6.2%	0.5%
S=c1[nH]nc(-c2ccccc2)c2ccccc12	8.91µM*	0.5%[46 µM]	-8.3%	·	-4.2%
CCc1cc(-c2n[nH]c(=S)n2C(C)c2ccccc2)cs1 (stereo not drawn)	0.562µM*	?	29.5%[38.3 µM]	15.8µM*	-0.1%
CC(C)n1c(N2CCN(CC(=O)NCc3cccs3)CC2)nc2ccccc21	10µM*	-18.7%	18.8%[38.3 µM]	-11.2%	-1.7%
CCOc1ccc(NC(=O)COn2nnc3ccc(S(=O)(=O)N4CCOCC4)cc32)cc1	?	·	-11.3%	·	-1.5%
COc1ccc2cc(C(=O)COC(=O)COc3ccc4c(C)cc(=O)oc4c3)ccc2c1	?	-5.9%	?	?	3.4%
CCN(CCO)c1nc(SC)nc2c1sc1nc(-c3ccco3)c3c(c12)CCC3	2µM*	?	-7.1%[38.3 µM]	?	-0.5%
CC(=O)NC(=S)Nc1ccc([N+](=O)[O-])cc1C	-15.1%	3.7%[46 µM]	-4.6%	·	0.5%
CCNc1ncc2nc(-c3ccc(OC)cc3)c(=O)n(CCC#N)c2n1	?	3.6%	-13.8%	·	·
Cc1cccc2cc(CN(CC3CCCO3)C(c3nnnn3Cc3ccco3)C(C)C)c(=O)[nH]c12 (stereo not drawn)	6.31µM*	?	3.0%[38.3 µM]	-0.5%	0.9%
Oc1ccc(C2C(c3ccccc3)=NN=C(c3ccccc3F)N2O)c(O)c1 (stereo not drawn)	8.91µM*	?	-4.7%	-3.0%	2.7%
Cc1cc(C)c2nc(-c3cccnc3)cc(C(=O)NC(C)c3cnn(C)c3C)c2c1 (stereo not drawn)	?	9.9%[46 µM]	26.4%	·	0.6%
COc1cc(C(=S)N2CCCCC2)ccc1O	?	5.6%	29.1%[38.3 µM]	-15.7%	0.4%
CCCc1nnc(SCC(=O)N2CCCC2)n1Cc1ccco1	?	·	11.3%	·	-5.9%
CCOC(=O)CNS(=O)(=O)c1cc(-c2nn(C)c(=O)c3ccccc23)ccc1C	?	-10.2%	24.3%[38.3 µM]	15.8µM*	-2.6%
Cc1ccc(-c2n[nH]c(=S)n2/N=C\c2ccco2)cc1	-5.5%	-2.3%	-11.8%	22.4µM*	2.2%
CCc1ccc2nc3n[nH]c(N)c3cc2c1	?	?	37.1%[38.3 µM]	28.2µM*	-22.8%
Cc1cc(SCC(=O)NC(=O)NCc2ccco2)nc2c(C)cccc12	22.4µM*	-8.3%	19.9%[38.3 µM]	-21.0%	-2.9%

Screens from PubChem.
